The target in experiment [1] is Rap guanine nucleotide exchange factor 3 (Homo sapiens) (UniProt O95398). In words: Counterscreen qHTS for agonist of cAMP-regulated guanine nucleotide exchange factor 3 (EPAC1) (AID 1645889). Further: nearly all actives have a fitted effect of over 40% in size. The essentials: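 Rap1B-BODIPY-GDP 250 nM + GDP 50 uM; cpds 7-pt, final 9.74 nM–152 uM (activator mode) or from 7.32 nM upwards (inhibitor mode); RT; FI 480/540 nm at 5 and 30 min, then ± cAMP, reread.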

For experiment [2], the target named is Guanine nucleotide-binding protein G(i) subunit alpha-1 (Homo sapiens) (UniProt P63096). In words: qHTS Assay for Inhibitors of RGS12 GoLoco Motif Activity (Green Fluorophore) (AID 879).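 Further: negative values mean loss of peptide binding seen as reduced polarization.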 In outline: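 Fluorescence polarization assay: 50 nM Gαi1 with 10 nM FITC-labeled RGS12 GoLoco peptide in 10 mM Tris pH 7.5, 150 mM NaCl, 0.1 mM GDP, 0.05% NP40, 10 min at room temperature with compound.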
Guanine nucleotide-binding protein G(i) subunit alpha-1 (Homo sapiens), sequence (P63096 whole entry, looked up): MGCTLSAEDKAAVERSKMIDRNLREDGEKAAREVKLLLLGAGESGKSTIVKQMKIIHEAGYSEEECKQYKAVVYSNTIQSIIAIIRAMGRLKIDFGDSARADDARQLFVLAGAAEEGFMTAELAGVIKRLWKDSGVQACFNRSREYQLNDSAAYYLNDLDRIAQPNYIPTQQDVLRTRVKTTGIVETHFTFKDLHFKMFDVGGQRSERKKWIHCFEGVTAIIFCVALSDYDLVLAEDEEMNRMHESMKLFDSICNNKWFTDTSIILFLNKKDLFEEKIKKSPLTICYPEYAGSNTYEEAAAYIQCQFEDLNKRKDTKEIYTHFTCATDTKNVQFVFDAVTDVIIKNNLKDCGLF
(Quantitative high-throughput screening tests each substance at several concentrations.)

Experiment [3] concerns the target Muscarinic acetylcholine receptor M1 (Rattus norvegicus) (UniProt P08482). In words: qHTS Assay for Antagonists of Acetylcholine Muscarinic M1 Receptor: Measurement of IP-One Response (AID 944). Further: nearly all actives have a fitted effect of over 75% in size. The essentials:
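M1-CHO (rat), 2000 cells/well, overnight recovery; cpd 10 min; carbachol EC80 (200 nM), 30 min, HEPES buffer + 50 mM LiCl pH 7.4; IP-One HTRF, Ex 337, Em 620/665 nm.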

Experiment [4] addresses Pyruvate kinase (Leishmania mexicana) (UniProt Q27686). In words: qHTS Validation Assay for Inhibitors of Leishmania Mexicana Pyruvate Kinase (AID 945). The essentials: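 Eight-point qHTS titrations in triplicate, data normalized to DMSO neutral control. Reaction: 0.2 nM LmPYK E451W mutant, 0.5 mM PEP, 0.1 mM ADP, 7 mM MgCl2, pH 7.2, one hour at room temperature; luminescent ATP detection.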

The target of experiment [5] is Pyruvate kinase PKM (Homo sapiens) (UniProt P14618). In words: qHTS Assay for Activators of Human Muscle Pyruvate Kinase (AID 954; active means well fitted curve in the direction sought with a large enough effect, not every such curve was filed as active). In outline: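 Purified human PKM2 (0.1 nM) with 0.5 mM PEP (Km) and 0.1 mM ADP in 50 mM imidazole pH 7.2, KCl, MgCl2, 1 h at room temperature; ATP formed read by coupled luciferase luminescence. Normalized to no-enzyme/110 uM thiadiazolimine inhibition; 0.3 nM enzyme column for activation.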
Pyruvate kinase PKM (Homo sapiens), sequence (P14618 whole entry, looked up): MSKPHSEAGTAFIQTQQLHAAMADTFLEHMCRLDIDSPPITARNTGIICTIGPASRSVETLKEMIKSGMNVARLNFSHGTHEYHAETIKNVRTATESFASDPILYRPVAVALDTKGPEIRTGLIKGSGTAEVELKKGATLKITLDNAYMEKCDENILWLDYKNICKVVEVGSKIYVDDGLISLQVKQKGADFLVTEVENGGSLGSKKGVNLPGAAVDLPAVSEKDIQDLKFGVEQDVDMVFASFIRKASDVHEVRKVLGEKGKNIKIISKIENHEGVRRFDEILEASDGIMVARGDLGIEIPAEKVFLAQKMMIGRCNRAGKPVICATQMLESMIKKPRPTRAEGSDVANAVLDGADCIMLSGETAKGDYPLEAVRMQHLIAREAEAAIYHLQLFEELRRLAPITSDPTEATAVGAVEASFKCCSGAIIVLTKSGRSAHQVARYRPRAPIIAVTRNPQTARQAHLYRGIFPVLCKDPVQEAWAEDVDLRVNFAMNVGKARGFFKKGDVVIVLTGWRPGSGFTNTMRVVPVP

The target in experiment [6] is alpha-glucosidase (Oryza sativa, rice) (UniProt Q653V4). In words: Counterscreen for Glucocerebrosidase Inhibitors: qHTS Assay for Rice alpha-Glucosidase at pH 5.0 (AID 997). The essentials: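 Rice alpha-glucosidase (4 nM final) with 400 uM 4-methylumbelliferyl-alpha-D-glucopyranoside in citrate buffer pH 5.0, 20 min at room temperature, stopped at pH 10; fluorescence 365/440 nm, compounds 0.7 nM–77 uM, AC50 from Hill fits.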

Experiment [7] is described as follows: qHTS for differential inhibitors of proliferation of Plasmodium falciparum line Dd2 (AID 1882). Further: potency means the concentration at half of the fitted maximal effect; nearly all actives have a fitted effect of over 65% in size. The conditions noted are these: Potency: Plasmodium falciparum Dd2 proliferation inhibition. The essentials: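 Dd2-infected erythrocytes (0.3% parasitemia, 2.5% hematocrit final) incubated with compound 72 h at 37 C, 5% CO2; lysed with saponin/Triton buffer containing SYBR Green I, incubated overnight in the dark, then read by fluorescence (485/535 nm). Normalized to 0.29 uM artemisinin and DMSO.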

Experiment [8] deals with Ferritin light chain (Equus caballus) (UniProt P02791). In words: qHTS Validation Assay for Identification of Novel General Anesthetics (AID 2323). The essentials:
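Apoferritin from horse spleen (10 uM) was mixed with 1-aminoanthracene at 50% saturation in PBS, then compounds were added. After 10 min at room temperature, fluorescence was read (ex 380 nm, em 535 nm) and normalized to free-probe and complex controls.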

The target in experiment [9] is RecQ-like DNA helicase BLM (Homo sapiens) (UniProt P54132). The experiment in a line: qHTS Validation Assay for Inhibitors of Bloom's syndrome helicase (BLM) (AID 2364). The essentials: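 Forked 20-bp duplex substrate (200 nM, TAMRA/BHQ-2) plus 2 mM ATP added after 15 min compound preincubation with 50 nM enzyme, pH 8.0, poly(dI-dC) 2.5 ug/ml. Strand separation followed by fluorescence (525/598 nm) over 2 h, normalized to enzyme-free and DMSO controls.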
RecQ-like DNA helicase BLM (Homo sapiens), sequence (P54132 whole entry, looked up): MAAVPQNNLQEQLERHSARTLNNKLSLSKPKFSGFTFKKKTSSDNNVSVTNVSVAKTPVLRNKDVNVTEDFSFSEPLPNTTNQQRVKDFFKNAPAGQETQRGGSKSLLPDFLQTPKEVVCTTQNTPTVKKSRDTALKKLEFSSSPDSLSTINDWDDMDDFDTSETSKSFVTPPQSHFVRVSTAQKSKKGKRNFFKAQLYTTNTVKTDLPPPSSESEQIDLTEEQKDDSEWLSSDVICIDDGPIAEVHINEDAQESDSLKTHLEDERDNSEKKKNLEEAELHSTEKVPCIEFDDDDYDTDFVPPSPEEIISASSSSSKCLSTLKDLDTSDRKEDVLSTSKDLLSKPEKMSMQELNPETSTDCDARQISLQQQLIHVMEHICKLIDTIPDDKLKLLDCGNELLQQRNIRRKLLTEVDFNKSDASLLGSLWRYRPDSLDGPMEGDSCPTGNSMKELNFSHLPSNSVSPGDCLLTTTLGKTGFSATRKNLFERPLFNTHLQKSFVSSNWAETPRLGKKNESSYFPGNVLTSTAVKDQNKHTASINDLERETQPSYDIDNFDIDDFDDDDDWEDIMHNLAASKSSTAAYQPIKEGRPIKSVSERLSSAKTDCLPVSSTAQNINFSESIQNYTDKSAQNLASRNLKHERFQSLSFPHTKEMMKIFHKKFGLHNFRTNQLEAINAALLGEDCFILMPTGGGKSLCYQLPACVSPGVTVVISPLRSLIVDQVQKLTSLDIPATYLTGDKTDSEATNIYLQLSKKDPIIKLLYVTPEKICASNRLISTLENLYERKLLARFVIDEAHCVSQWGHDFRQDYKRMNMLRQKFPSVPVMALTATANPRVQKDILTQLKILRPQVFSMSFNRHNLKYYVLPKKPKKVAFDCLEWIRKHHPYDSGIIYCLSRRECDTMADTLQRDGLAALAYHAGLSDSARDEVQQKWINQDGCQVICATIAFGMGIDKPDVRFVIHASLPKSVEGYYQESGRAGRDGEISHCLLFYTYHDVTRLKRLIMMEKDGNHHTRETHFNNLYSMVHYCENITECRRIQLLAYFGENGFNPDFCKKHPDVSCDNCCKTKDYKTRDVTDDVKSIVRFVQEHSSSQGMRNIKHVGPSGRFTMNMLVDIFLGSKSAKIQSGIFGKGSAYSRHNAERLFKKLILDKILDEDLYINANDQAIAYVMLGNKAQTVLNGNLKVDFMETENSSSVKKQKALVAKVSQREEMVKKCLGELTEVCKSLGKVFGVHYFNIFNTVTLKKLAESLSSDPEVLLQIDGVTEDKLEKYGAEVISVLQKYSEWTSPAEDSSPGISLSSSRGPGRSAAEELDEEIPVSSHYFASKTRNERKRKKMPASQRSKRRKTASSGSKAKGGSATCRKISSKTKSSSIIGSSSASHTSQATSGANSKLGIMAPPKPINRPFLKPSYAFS

Experiment [10] is described as follows: Quantitative high throughput screen for delayed death inhibitors of the malarial parasite plastid, 48 hour incubation (AID 488752). Further: potency means the concentration at half of the fitted maximal effect; nearly all actives have a fitted effect of over 65% in size. The essentials:
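Readout is firefly luciferase luminescence from a reporter integrated into the parasite genome, with lower signal taken as inhibited growth. Infected red cells (0.1% parasitemia, 2% hematocrit final) are cultured with compound for one 48 h cycle at 37 C.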

Experiment [11] has as its target Voltage-gated inwardly rectifying potassium channel KCNH2 (Homo sapiens) (UniProt Q12809). The experiment in a line: qHTS Assay for Small Molecule Inhibitors of the Human hERG Channel Activity (AID 588834).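 Further: potency means the concentration at half of the fitted maximal effect; lower thallium flux fluorescence means stronger hERG block; nearly all actives have a fitted effect of over 50% in size.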 The essentials: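 Measured: FluxOR fluorescence after thallium stimulation in U2OS cells transduced with hERG by baculovirus. Compounds pre-incubated around 10 min; medium Opti-MEM with 2% FCS. AC50 from Hill equation.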

Experiment [12] can be described thus: NCATS anti-infectives library activity on the primary C. elegans qHTS viability assay (AID 1745855; calls by dose curve; further: potency means the concentration at half of the fitted maximal effect). The settings on record: C. elegans worm area imaging, day 7. In outline: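 Viability read-out is GFP fluorescence of PE254-GFP-FLuc C. elegans, measured by laser cytometry (488 nm) at day 0, 3 and 7. Ten L1 worms per well were incubated 7 days at 21 °C with compounds and bacterial capsules in S medium.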

The subject of another experiment is AS120. In words: qHTS profiling for inhibitors of Plasmodium falciparum proliferation (AID 504749). Further: potency means the concentration at half of the fitted maximal effect; nearly all actives have a fitted effect of over 60% in size. The conditions noted are these: P. falciparum in erythrocytes, SYBR Green DNA, 72 h; series mostly up to 28.7 µM. In outline:
(§1)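 Infected RBCs, 0.3% parasitemia/2.5% Hct final; cpd 72 h, 37 C, 5% CO2; lysis buffer with saponin/triton/SYBR Green I, o/n RT dark; FI 485/535; norm. to artemisinin (0.29 uM) and DMSO.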

Another experiment has as its system CP191. Described as above. The settings on record: P. falciparum in erythrocytes, SYBR Green DNA, 72 h; series mostly up to 12.8 µM. The essentials: as §1
For a further experiment, the system named is CP192. The description is as above. The conditions noted are these: P. falciparum in erythrocytes, SYBR Green DNA, 72 h; series mostly up to 28.7 µM. In outline: as §1
For another experiment, the system named is CP194. The description is as above. The conditions noted are these: P. falciparum in erythrocytes, SYBR Green DNA, 72 h; series mostly up to 12.8 µM. The essentials: as §1
A further experiment relates to CP203. The description is as above. The settings on record: P. falciparum in erythrocytes, SYBR Green DNA, 72 h; series mostly up to 12.8 µM. The essentials:
as §1

The next experiment deals with CP247. The experiment is described as above. The settings on record: P. falciparum in erythrocytes, SYBR Green DNA, 72 h; series mostly up to 12.8 µM. In outline:
as §1

Another experiment concerns CP291. The experiment is described as above. The conditions noted are these: P. falciparum in erythrocytes, SYBR Green DNA, 72 h; series mostly up to 12.8 µM. The essentials:
as §1

The test system of another experiment is P94_40. The experiment is described as above. The settings on record: P. falciparum in erythrocytes, SYBR Green DNA, 72 h; series mostly up to 12.8 µM. The essentials:
as §1

Records with an inconclusive call do not appear. The source made the active and inactive calls. Unless noted, the call rests on the fitted dose curve; in most records, active means well fitted curve in the direction sought with a large enough effect; inconclusive means small, poorly fitted or top-dose-only effect, or another doubt; inactive means no such curve, though single readings can be large; an effect the other way counts as inactive or inconclusive.

Pyruvate kinase (Leishmania mexicana), sequence (Q27686 2-499 E452W): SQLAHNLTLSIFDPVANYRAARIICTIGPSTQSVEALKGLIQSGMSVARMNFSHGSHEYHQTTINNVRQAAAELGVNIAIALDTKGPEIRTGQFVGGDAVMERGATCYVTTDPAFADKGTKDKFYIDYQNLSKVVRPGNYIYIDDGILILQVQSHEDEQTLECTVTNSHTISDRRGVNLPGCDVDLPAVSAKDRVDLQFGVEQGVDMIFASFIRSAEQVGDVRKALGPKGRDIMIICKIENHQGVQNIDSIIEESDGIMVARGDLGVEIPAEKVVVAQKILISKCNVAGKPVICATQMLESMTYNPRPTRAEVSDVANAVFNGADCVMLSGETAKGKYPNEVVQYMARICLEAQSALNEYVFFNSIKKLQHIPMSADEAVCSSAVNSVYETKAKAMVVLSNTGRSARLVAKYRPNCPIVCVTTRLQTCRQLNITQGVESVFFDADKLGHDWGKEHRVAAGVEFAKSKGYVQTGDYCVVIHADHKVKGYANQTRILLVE
Muscarinic acetylcholine receptor M1 (Rattus norvegicus), sequence (P08482 whole entry, looked up): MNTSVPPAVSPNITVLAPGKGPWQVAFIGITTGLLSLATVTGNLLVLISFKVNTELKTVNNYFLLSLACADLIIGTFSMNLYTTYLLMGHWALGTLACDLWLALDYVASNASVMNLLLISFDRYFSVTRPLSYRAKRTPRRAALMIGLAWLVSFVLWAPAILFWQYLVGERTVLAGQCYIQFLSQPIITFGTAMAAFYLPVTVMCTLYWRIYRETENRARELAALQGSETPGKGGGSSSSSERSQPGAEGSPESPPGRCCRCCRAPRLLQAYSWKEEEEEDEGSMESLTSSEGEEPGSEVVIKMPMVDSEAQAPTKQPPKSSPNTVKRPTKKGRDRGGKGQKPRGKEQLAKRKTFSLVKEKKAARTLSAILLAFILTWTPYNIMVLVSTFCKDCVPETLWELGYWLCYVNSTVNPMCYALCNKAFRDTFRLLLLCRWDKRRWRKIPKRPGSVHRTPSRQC
Voltage-gated inwardly rectifying potassium channel KCNH2 (Homo sapiens), sequence (Q12809 whole entry, looked up): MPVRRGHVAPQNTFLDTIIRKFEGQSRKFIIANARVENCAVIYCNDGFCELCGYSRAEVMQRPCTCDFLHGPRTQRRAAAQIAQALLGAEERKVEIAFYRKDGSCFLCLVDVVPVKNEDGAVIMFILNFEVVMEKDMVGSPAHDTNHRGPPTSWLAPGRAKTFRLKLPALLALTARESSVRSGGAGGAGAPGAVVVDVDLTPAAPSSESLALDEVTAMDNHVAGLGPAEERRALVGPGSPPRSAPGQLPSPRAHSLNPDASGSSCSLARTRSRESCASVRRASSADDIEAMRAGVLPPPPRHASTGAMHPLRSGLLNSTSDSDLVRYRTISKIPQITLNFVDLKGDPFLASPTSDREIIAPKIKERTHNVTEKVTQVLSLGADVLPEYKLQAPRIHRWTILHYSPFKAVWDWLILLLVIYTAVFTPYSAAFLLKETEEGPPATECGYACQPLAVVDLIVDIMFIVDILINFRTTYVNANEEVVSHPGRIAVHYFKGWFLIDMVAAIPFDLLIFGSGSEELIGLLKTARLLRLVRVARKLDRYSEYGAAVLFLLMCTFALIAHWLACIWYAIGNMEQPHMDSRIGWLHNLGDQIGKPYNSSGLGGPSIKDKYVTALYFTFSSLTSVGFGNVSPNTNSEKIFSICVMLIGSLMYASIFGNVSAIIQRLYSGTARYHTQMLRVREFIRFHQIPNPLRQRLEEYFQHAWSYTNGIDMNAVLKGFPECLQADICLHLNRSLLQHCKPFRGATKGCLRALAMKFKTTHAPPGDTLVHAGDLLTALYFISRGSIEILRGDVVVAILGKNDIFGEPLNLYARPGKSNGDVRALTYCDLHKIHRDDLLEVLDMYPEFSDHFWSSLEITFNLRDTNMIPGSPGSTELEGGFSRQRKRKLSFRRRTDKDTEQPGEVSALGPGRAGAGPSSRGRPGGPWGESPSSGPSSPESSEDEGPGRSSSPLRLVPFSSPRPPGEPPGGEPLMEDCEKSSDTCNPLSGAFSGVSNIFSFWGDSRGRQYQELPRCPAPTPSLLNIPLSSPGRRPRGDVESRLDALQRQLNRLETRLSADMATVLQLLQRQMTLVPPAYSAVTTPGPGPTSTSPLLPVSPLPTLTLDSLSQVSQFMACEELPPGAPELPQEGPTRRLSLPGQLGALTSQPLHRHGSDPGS
Ferritin light chain (Equus caballus), sequence (P02791 2-175 limits assumed): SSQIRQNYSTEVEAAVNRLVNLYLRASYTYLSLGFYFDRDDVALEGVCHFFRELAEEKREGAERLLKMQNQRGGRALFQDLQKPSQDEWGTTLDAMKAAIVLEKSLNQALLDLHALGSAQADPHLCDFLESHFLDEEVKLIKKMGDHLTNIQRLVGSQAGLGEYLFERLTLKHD

With `COc1ccc(-c2cc(=O)c3c(OC)c(OC)c(OC)c(OC)c3o2)cc1`, the compound was classed as inactive in experiment [1].
In the case of `NC(=NCc1ccc(Cl)c(Cl)c1)NC(=O)c1nc(Cl)c(N)nc1N`, the Potency entry in experiment [2] and in experiment [3] was “inactive” in each case. Besides, the compound was classed as inactive in [4], in experiment [5], in experiment [6], in experiment [8] and in experiment [9]. In addition, the Potency was 1580 nM (active) in [7], 370 nM (active) in experiment [10] and 2000 nM (active) in [11].
For the compound `Cc1cc(/C=C\c2ccc3cc(N(C)C)ccc3[n+]2C)c(C)n1-c1ccccc1`, the Potency in experiment [12] was 29000 nM (active); with AS120, 3160 nM (active); in the experiment with CP191, 1410 nM (active); with CP192, 2030 nM (active); in the experiment with CP194, 2870 nM (active); with CP203, 2280 nM (active). Besides, the results for the Potency in the experiment with CP247, in the experiment on CP291 and in the experiment on P94_40 were 3550 nM (active), 3610 nM (active) and 1000 nM (active), respectively.

The values above are taken from PubChem BioAssay (NCATS).
